Assay [1] is described as follows: NCI Yeast Anticancer Drug Screen. Data for the rad50 strain (AID 155).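 Further: 0% = growth of vehicle-only cultures of the same strain.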 The conditions noted are these: S. cerevisiae rad50 strain growth inhibition, stronger effect = higher value. In outline: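 Relative growth inhibition (compound vs vehicle) was measured in yeast with a defined repair-gene alteration.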
Assay [2] in a line: NCI Yeast Anticancer Drug Screen. Data for the mec2-1 strain (AID 157). The conditions noted are these: S. cerevisiae mec2-1 strain, stronger effect = higher value. In a few lines:
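Strain: mec2-1 (DNA repair/cell cycle alteration). Compound exposure, then growth measured; inhibition expressed relative to vehicle.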

Assay [3] is described as follows: NCI Yeast Anticancer Drug Screen. Data for the sgs1 mgt1 strain (AID 161).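 Further: 0% = growth of cultures given vehicle only.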 Conditions: S. cerevisiae sgs1 mgt1 strain, stronger effect = higher value. In outline:
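Inhibition of yeast growth, normalised to vehicle-treated controls, is reported for a strain bearing genetic alterations in DNA damage repair.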

Assay [4] can be described thus: NCI Yeast Anticancer Drug Screen. Data for the cln2 rad14 strain (AID 165).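 Further: 0% = growth equal to vehicle treated cultures.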 Conditions: S. cerevisiae cln2 rad14 strain, stronger effect = higher value. In outline:
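Compounds are applied to the cln2 rad14 yeast strain, and growth is then compared with that of vehicle-treated cultures to give inhibition.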

Assay [5] is described as follows: NCI Yeast Anticancer Drug Screen. Data for the bub3 strain (AID 167). Conditions: S. cerevisiae bub3 mutant strain, stronger effect = higher value. In outline: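 Screening used yeast with an engineered genetic alteration affecting cell cycle control. Compound-exposed cultures were compared with vehicle cultures, and reduced growth was taken as inhibition.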
Assay [6] is described as follows: NCI Yeast Anticancer Drug Screen. Data for the mlh1 rad18 strain (AID 175). Conditions: S. cerevisiae mlh1 rad18 strain growth inhibition, stronger effect = higher value. In outline:
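Read-out is yeast growth inhibition, calculated against vehicle-only controls. The compound was applied to a strain engineered with DNA damage repair alterations.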

Where [7] appears, read: at 5.0 µM (retest, dose inferred, filed as 0.5).
[8] abbreviates: at 50.0 µM (retest, dose inferred, filed as 5.0).

Drawing on PubChem BioAssay (NCI), this text covers growth inhibition for 9 compounds.

This is part of a sample that, as a whole, favours compounds with a hit. Of some 79,000 tested, about 15% had one in any assay. Values without a mark were called inactive. Active and inactive are the calls of the source. No stated cut-off is given here; in the data, active means growth inhibition above about 70%; inactive means the rest.

`Cc1ccc(C(=O)/C=C/c2ccco2)c(C)c1`: the growth inhibition is -9% in assay [1] (setting [7]); -12% in assay [1] (setting [8]); 11.3% in assay [1] (at 50.0 µM); -42% in assay [2] (setting [7]); 1% in assay [2] (setting [8]); 25.9% in assay [2] (at 50.0 µM). Besides, the growth inhibition in assay [3] (setting [7]) was -14%; in assay [3] (setting [8]) it was 15%; in assay [3] (at 50.0 µM) it was 63.8%; in assay [4] (setting [7]), -14%; in assay [4] (setting [8]) it was 5%; in assay [4] (at 50.0 µM), 25.8%. The growth inhibition in assay [5] (setting [7]) was 2%; in assay [5] (setting [8]) it was 4%; in assay [5] (at 50.0 µM), 54.5%; in assay [6] (setting [7]), -20%; in assay [6] (setting [8]) it was 61%; in assay [6] (at 50.0 µM), 17.6%.

For the compound `O=S1(=O)C=C(c2ccccc2)S(=O)(=O)C=C1c1ccccc1`, the growth inhibition in assay [1] (setting [7]) was -1%; in assay [1] (setting [8]), 85% (active); in assay [1] (at 50.0 µM), 89% (active); in assay [2] (setting [7]) it was 3%; in assay [2] (setting [8]), 76% (active); in assay [2] (at 50.0 µM), 89.7% (active). For the same compound, the growth inhibition in assay [3] (setting [7]) was 0%; in assay [3] (setting [8]) it was 63%; in assay [3] (at 50.0 µM), 95.2% (active); in assay [4] (setting [7]), 0%; in assay [4] (setting [8]), 94% (active); in assay [4] (at 50.0 µM) it was 57.9%. The growth inhibition was -5% in assay [5] (setting [7]); 81% (active) in assay [5] (setting [8]); 91.8% (active) in assay [5] (at 50.0 µM); 0% in assay [6] (setting [7]); 85% (active) in assay [6] (setting [8]); 91.2% (active) in assay [6] (at 50.0 µM).

On to `COc1cc(OC)c(C2CC(C)(OC)Oc3cc4c(cc32)OCO4)c(OC)c1` (configuration not stated), for which the growth inhibition in assay [1] (setting [7]) was 4%; in assay [1] (setting [8]) it was 10%; in assay [1] (at 50.0 µM) it was 4.35%; in assay [2] (setting [7]), 6%; in assay [2] (setting [8]), 3%; in assay [2] (at 50.0 µM), 17.1%. Besides, the growth inhibition in assay [3] (setting [7]) was 2%; in assay [3] (setting [8]) it was 12%; in assay [3] (at 50.0 µM) it was 3.8%; in assay [4] (setting [7]) it was 5%; in assay [4] (setting [8]), -4%; in assay [4] (at 50.0 µM), 5.45%. Further, the growth inhibition in assay [5] (setting [7]) is 0%; in assay [5] (setting [8]), -1%; in assay [5] (at 50.0 µM), -2.6%; in assay [6] (setting [7]) it was 5%; in assay [6] (setting [8]), 19%; in assay [6] (at 50.0 µM) it was 27.9%.

With `CC(=O)Sc1ccc(Br)cc1`, the growth inhibition in assay [1] (setting [7]) is 0%; in assay [1] (setting [8]), 73% (active); in assay [1] (at 50.0 µM), 45.3%; in assay [2] (setting [7]) it was 3%; in assay [2] (setting [8]), 52%; in assay [2] (at 50.0 µM) it was 36.9%. In addition, the growth inhibition is 3% in assay [3] (setting [7]); 60% in assay [3] (setting [8]); 34.9% in assay [3] (at 50.0 µM); -1% in assay [4] (setting [7]); 40% in assay [4] (setting [8]); -2.05% in assay [4] (at 50.0 µM). Moreover, the growth inhibition is 1% in assay [5] (setting [7]); 68% in assay [5] (setting [8]); 60.3% in assay [5] (at 50.0 µM); -2% in assay [6] (setting [7]); 76% (active) in assay [6] (setting [8]); 71.2% (active) in assay [6] (at 50.0 µM).

Turning to `O=c1c2cnccc2cc2c3ccccc3ccn12`, the growth inhibition in assay [1] (setting [7]) was 47%; in assay [1] (setting [8]), 93% (active); in assay [1] (at 50.0 µM), 91.8% (active); in assay [2] (setting [7]), 12%; in assay [2] (setting [8]), 58%; in assay [2] (at 50.0 µM), 41.5%. Besides, the growth inhibition is 9% in assay [3] (setting [7]); 64% in assay [3] (setting [8]); 6.75% in assay [3] (at 50.0 µM); 3% in assay [4] (setting [7]); 42% in assay [4] (setting [8]); 74.8% (active) in assay [4] (at 50.0 µM). The growth inhibition in assay [5] (setting [7]) was 5%; in assay [5] (setting [8]), 37%; in assay [5] (at 50.0 µM), 2.45%; in assay [6] (setting [7]), 26%; in assay [6] (setting [8]), 87% (active); in assay [6] (at 50.0 µM), 64%.

`CN(C)C1CCC2C(=C1OC(=O)c1ccccc1)C=Cc1ccccc12` (configuration not stated): the growth inhibition in assay [1] (setting [7]) is -1%; in assay [1] (setting [8]), 11%; in assay [1] (at 50.0 µM) it was 25%; in assay [2] (setting [7]), 2%; in assay [2] (setting [8]), 16%; in assay [2] (at 50.0 µM) it was 13.4%. Further, the growth inhibition in assay [3] (setting [7]) was 13%; in assay [3] (setting [8]), 38%; in assay [3] (at 50.0 µM), 31.9%; in assay [4] (setting [7]), 4%; in assay [4] (setting [8]), 7%; in assay [4] (at 50.0 µM), -1.4%. The growth inhibition in assay [5] (setting [7]) is 0%; in assay [5] (setting [8]), 12%; in assay [5] (at 50.0 µM) it was 22.9%; in assay [6] (setting [7]), 21%; in assay [6] (setting [8]) it was 53%; in assay [6] (at 50.0 µM), 67.5%.

As to `CCCCCCN(S(=O)(=O)c1ccc([N+](=O)[O-])cc1)S(=O)(=O)c1ccc([N+](=O)[O-])cc1`, the growth inhibition was 23% in assay [1] (setting [7]); 48% in assay [1] (setting [8]); 66.8% in assay [1] (at 50.0 µM); -105% in assay [2] (setting [7]); 51% in assay [2] (setting [8]); 73.7% (active) in assay [2] (at 50.0 µM). In addition, the growth inhibition in assay [3] (setting [7]) was 8%; in assay [3] (setting [8]), 48%; in assay [3] (at 50.0 µM), 71.3% (active); in assay [4] (setting [7]) it was 8%; in assay [4] (setting [8]), 55%; in assay [4] (at 50.0 µM), 68.7%. Besides, the growth inhibition in assay [5] (setting [7]) is 32%; in assay [5] (setting [8]) it was 50%; in assay [5] (at 50.0 µM) it was 56.9%; in assay [6] (setting [7]), 18%; in assay [6] (setting [8]) it was 48%; in assay [6] (at 50.0 µM), 73.8% (active).

With `O=C(CC[P+](c1ccccc1)(c1ccccc1)c1ccccc1)c1ccccc1`, the growth inhibition was 10% in assay [1] (setting [7]); 78% (active) in assay [1] (setting [8]); 94.8% (active) in assay [1] (at 50.0 µM); 6% in assay [2] (setting [7]); 92% (active) in assay [2] (setting [8]); 94.8% (active) in assay [2] (at 50.0 µM). Besides, the growth inhibition was 4% in assay [3] (setting [7]); 74% (active) in assay [3] (setting [8]); 86.2% (active) in assay [3] (at 50.0 µM); -3% in assay [4] (setting [7]); 71% (active) in assay [4] (setting [8]); 95.6% (active) in assay [4] (at 50.0 µM). Also, the growth inhibition in assay [5] (setting [7]) was 7%; in assay [5] (setting [8]), 79% (active); in assay [5] (at 50.0 µM), 94.8% (active); in assay [6] (setting [7]), 3%; in assay [6] (setting [8]), 84% (active); in assay [6] (at 50.0 µM), 93.1% (active).

`Cc1ccc2nc(C[n+]3cccc4ccccc43)ccc2c1`: the growth inhibition in assay [1] (setting [7]) was 96% (active); in assay [1] (setting [8]) it was 99% (active); in assay [1] (at 50.0 µM), 88.8% (active); in assay [2] (setting [7]), 95% (active); in assay [2] (setting [8]), 100% (active); in assay [2] (at 50.0 µM), 81.1% (active). For the same compound, the growth inhibition in assay [3] (setting [7]) is 88% (active); in assay [3] (setting [8]), 99% (active); in assay [3] (at 50.0 µM), 99.4% (active); in assay [4] (setting [7]) it was 92% (active); in assay [4] (setting [8]), 98% (active); in assay [4] (at 50.0 µM), 99% (active). The growth inhibition was 96% (active) in assay [5] (setting [7]); 99% (active) in assay [5] (setting [8]); 99.7% (active) in assay [5] (at 50.0 µM); 96% (active) in assay [6] (setting [7]); 99% (active) in assay [6] (setting [8]); 99.5% (active) in assay [6] (at 50.0 µM).
